In the supplement of paper PMC4466140:

Biological target: AgAbp1
Assay: SPOT peptide array binding signal intensity (averaged, normalized) (arbitrary units (background-subtracted, floor 0; scale differs between SH3 domains)); higher = stronger binding of the SH3 domain to the peptide
How it was run: (§1)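 GST-fused SH3 domains from four yeast species were expressed in E. coli BL21(DE3), purified on glutathione Sepharose and incubated at 10 μg/ml overnight at 4°C in TBS-based blocking buffer on cellulose membranes carrying synthetic 15-mer peptides, with cysteines replaced by serines. Bound protein was detected with anti-GST antibody, an HRP anti-mouse secondary and luminol, then imaged and quantified with Genespotter. Binding signal is the normalized, background-subtracted spot intensity averaged over replicates, in arbitrary units that differ between domains.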

Binder | SPOT peptide array binding signal intensity
DGNEEKPLLPTRPNK | ≤ 0

Biological target: AgBbc1
Assay: as above
How it was run: as §1

Binder | SPOT peptide array binding signal intensity
DGNEEKPLLPTRPNK | 977

Biological target: AgBem1-D1
Assay: as above
How it was run: as §1

Binder | SPOT peptide array binding signal intensity
DGNEEKPLLPTRPNK | ≤ 0

Biological target: AgBzz1-D1
Assay: as above
How it was run: as §1

Binder | SPOT peptide array binding signal intensity
DGNEEKPLLPTRPNK | 9.5

Biological target: AgBzz1-D2
Assay: as above
How it was run: as §1

Binder | SPOT peptide array binding signal intensity
DGNEEKPLLPTRPNK | 17.5

Biological target: AgCyk3
Assay: as above
How it was run: as §1

Binder | SPOT peptide array binding signal intensity
DGNEEKPLLPTRPNK | ≤ 0

Biological target: AgFus1
Assay: as above
How it was run: as §1

Binder | SPOT peptide array binding signal intensity
DGNEEKPLLPTRPNK | ≤ 0

Biological target: AgHof1
Assay: as above
How it was run: as §1

Binder | SPOT peptide array binding signal intensity
DGNEEKPLLPTRPNK | 23.8

Biological target: AgHse1
Assay: as above
How it was run: as §1

Binder | SPOT peptide array binding signal intensity
DGNEEKPLLPTRPNK | ≤ 0

Biological target: AgLsb1
Assay: as above
How it was run: as §1

Binder | SPOT peptide array binding signal intensity
DGNEEKPLLPTRPNK | 47.2

Biological target: AgLsb4
Assay: as above
How it was run: as §1

Binder | SPOT peptide array binding signal intensity
DGNEEKPLLPTRPNK | 1730

Biological target: AgMyo5
Assay: as above
How it was run: as §1

Binder | SPOT peptide array binding signal intensity
DGNEEKPLLPTRPNK | 0.25

Biological target: AgNbp2
Assay: as above
How it was run: as §1

Binder | SPOT peptide array binding signal intensity
DGNEEKPLLPTRPNK | ≤ 0

Biological target: AgRvs167
Assay: as above
How it was run: as §1

Binder | SPOT peptide array binding signal intensity
DGNEEKPLLPTRPNK | 43.8

Biological target: AgSho1
Assay: as above
How it was run: as §1

Binder | SPOT peptide array binding signal intensity
DGNEEKPLLPTRPNK | ≤ 0

Biological target: AgSla1-D1-D2
Assay: as above
How it was run: as §1

Binder | SPOT peptide array binding signal intensity
DGNEEKPLLPTRPNK | ≤ 0

Biological target: AgSla1-D3
Assay: as above
How it was run: as §1

Binder | SPOT peptide array binding signal intensity
DGNEEKPLLPTRPNK | ≤ 0

Biological target: CaAbp1-D1
Assay: as above
How it was run: as §1

Binder | SPOT peptide array binding signal intensity
DGNEEKPLLPTRPNK | ≤ 0

Biological target: CaAbp1-D2
Assay: as above
How it was run: as §1

Binder | SPOT peptide array binding signal intensity
DGNEEKPLLPTRPNK | ≤ 0

Biological target: CaBbc1
Assay: as above
How it was run: as §1

Binder | SPOT peptide array binding signal intensity
DGNEEKPLLPTRPNK | 844

Biological target: CaBem1-D1
Assay: as above
How it was run: as §1

Binder | SPOT peptide array binding signal intensity
DGNEEKPLLPTRPNK | ≤ 0

Biological target: CaBzz1-D1
Assay: as above
How it was run: as §1

Binder | SPOT peptide array binding signal intensity
DGNEEKPLLPTRPNK | 18

Biological target: CaBzz1-D2
Assay: as above
How it was run: as §1

Binder | SPOT peptide array binding signal intensity
DGNEEKPLLPTRPNK | 1.75

Biological target: CaCyk3
Assay: as above
How it was run: as §1

Binder | SPOT peptide array binding signal intensity
DGNEEKPLLPTRPNK | 7

Biological target: CaFus1
Assay: as above
How it was run: as §1

Binder | SPOT peptide array binding signal intensity
DGNEEKPLLPTRPNK | ≤ 0

Biological target: CaHof1
Assay: as above
How it was run: as §1

Binder | SPOT peptide array binding signal intensity
DGNEEKPLLPTRPNK | 0.5

Biological target: CaHse1
Assay: as above
How it was run: as §1

Binder | SPOT peptide array binding signal intensity
DGNEEKPLLPTRPNK | 6.38

Biological target: CaLsb1
Assay: as above
How it was run: as §1

Binder | SPOT peptide array binding signal intensity
DGNEEKPLLPTRPNK | ≤ 0

Biological target: CaLsb4
Assay: as above
How it was run: as §1

Binder | SPOT peptide array binding signal intensity
DGNEEKPLLPTRPNK | 3160

Biological target: CaMyo5
Assay: as above
How it was run: as §1

Binder | SPOT peptide array binding signal intensity
DGNEEKPLLPTRPNK | ≤ 0

Biological target: CaNbp2
Assay: as above
How it was run: as §1

Binder | SPOT peptide array binding signal intensity
DGNEEKPLLPTRPNK | 4.5

Biological target: CaRvs167
Assay: as above
How it was run: as §1

Binder | SPOT peptide array binding signal intensity
DGNEEKPLLPTRPNK | 382

Biological target: CaRvs167-3
Assay: as above
How it was run: as §1

Binder | SPOT peptide array binding signal intensity
DGNEEKPLLPTRPNK | 22

Biological target: CaSho1
Assay: as above
How it was run: as §1

Binder | SPOT peptide array binding signal intensity
DGNEEKPLLPTRPNK | 1.5

Biological target: CaSla1-D1-D2
Assay: as above
How it was run: as §1

Binder | SPOT peptide array binding signal intensity
DGNEEKPLLPTRPNK | ≤ 0

Biological target: CaSla1-D3
Assay: as above
How it was run: as §1

Binder | SPOT peptide array binding signal intensity
DGNEEKPLLPTRPNK | ≤ 0

Biological target: ScAbp1
Assay: as above
How it was run: as §1

Binder | SPOT peptide array binding signal intensity
DGNEEKPLLPTRPNK | ≤ 0

Biological target: ScBbc1
Assay: as above
How it was run: as §1

Binder | SPOT peptide array binding signal intensity
DGNEEKPLLPTRPNK | 306

Biological target: ScBem1-D1
Assay: as above
How it was run: as §1

Binder | SPOT peptide array binding signal intensity
DGNEEKPLLPTRPNK | 6.5

Biological target: ScBzz1-D1
Assay: as above
How it was run: as §1

Binder | SPOT peptide array binding signal intensity
DGNEEKPLLPTRPNK | 34.2

Biological target: ScBzz1-D2
Assay: as above
How it was run: as §1

Binder | SPOT peptide array binding signal intensity
DGNEEKPLLPTRPNK | ≤ 0

Biological target: ScCyk3
Assay: as above
How it was run: as §1

Binder | SPOT peptide array binding signal intensity
DGNEEKPLLPTRPNK | ≤ 0

Biological target: ScFus1
Assay: as above
How it was run: as §1

Binder | SPOT peptide array binding signal intensity
DGNEEKPLLPTRPNK | ≤ 0

Biological target: ScHof1
Assay: as above
How it was run: as §1

Binder | SPOT peptide array binding signal intensity
DGNEEKPLLPTRPNK | 41.6

Biological target: ScHse1
Assay: as above
How it was run: as §1

Binder | SPOT peptide array binding signal intensity
DGNEEKPLLPTRPNK | 15

Biological target: ScLsb1
Assay: as above
How it was run: as §1

Binder | SPOT peptide array binding signal intensity
DGNEEKPLLPTRPNK | 209

Biological target: ScLsb2
Assay: as above
How it was run: as §1

Binder | SPOT peptide array binding signal intensity
DGNEEKPLLPTRPNK | 10

Biological target: ScLsb3
Assay: as above
How it was run: as §1

Binder | SPOT peptide array binding signal intensity
DGNEEKPLLPTRPNK | 7260

Biological target: ScLsb4
Assay: as above
How it was run: as §1

Binder | SPOT peptide array binding signal intensity
DGNEEKPLLPTRPNK | 4200

Biological target: ScMyo3
Assay: as above
How it was run: as §1

Binder | SPOT peptide array binding signal intensity
DGNEEKPLLPTRPNK | 0.5

Biological target: ScMyo5
Assay: as above
How it was run: as §1

Binder | SPOT peptide array binding signal intensity
DGNEEKPLLPTRPNK | 8.12

Biological target: ScNbp2
Assay: as above
How it was run: as §1

Binder | SPOT peptide array binding signal intensity
DGNEEKPLLPTRPNK | ≤ 0

Biological target: ScPex13
Assay: as above
How it was run: as §1

Binder | SPOT peptide array binding signal intensity
DGNEEKPLLPTRPNK | 855

Biological target: ScRvs167
Assay: as above
How it was run: as §1

Binder | SPOT peptide array binding signal intensity
DGNEEKPLLPTRPNK | 871

Biological target: ScSho1
Assay: as above
How it was run: as §1

Binder | SPOT peptide array binding signal intensity
DGNEEKPLLPTRPNK | ≤ 0

Biological target: ScSla1-D1-D2
Assay: as above
How it was run: as §1

Binder | SPOT peptide array binding signal intensity
DGNEEKPLLPTRPNK | ≤ 0

Biological target: ScSla1-D3
Assay: as above
How it was run: as §1

Binder | SPOT peptide array binding signal intensity
DGNEEKPLLPTRPNK | ≤ 0

Biological target: SpAbp1-D1
Assay: as above
How it was run: as §1

Binder | SPOT peptide array binding signal intensity
DGNEEKPLLPTRPNK | ≤ 0

Biological target: SpBbc1
Assay: as above
How it was run: as §1

Binder | SPOT peptide array binding signal intensity
DGNEEKPLLPTRPNK | 0.5

Biological target: SpBzz1-D1
Assay: as above
How it was run: as §1

Binder | SPOT peptide array binding signal intensity
DGNEEKPLLPTRPNK | ≤ 0
